From PubChem BioAssay (Tox21)
Records with an inconclusive call do not appear. A number with no mark means an inactive call. Calls come from the whole dose curve; as a rule, active = well fitted activation curve with a large enough effect in the repeat runs; inconclusive = weak or mixed curves; inactive = flat fitted curve, though single readings scatter.

Assay: Caspase-3/7 induction in HepG2 cells by small molecules, qHTS assay (AID 1346978); note: nearly all actives have a fitted effect of over 15% in size
Conditions: HepG2 caspase-3/7 activation, Caspase-Glo luminescence, 17 h; series mostly up to 92.4 µM; caspase activation: at the top concentration
Description: National Center for Advancing Translational Sciences [NCATS] NIH Chemical Genomics Center [NCGC] U.S. Environmental Protection Agency [EPA] National Institutes of Environmental Health Sciences [NIEHS] National Toxicology Program [NTP] Assay overview: Apoptosis is a process of programmed cell death and plays a central role in the development of multicellular organisms. It is a highly regulated process and induces cell death by activating caspases, which are the members of cysteine aspartic acid-specific protease (caspase) family. Caspases involved in apoptosis are classified by their mechanism of action as initiator caspases (caspase-2, -8, -9 and -10) and executioner caspases (caspase-3, -6, and -7). Inhibition of apoptosis results in number of cancers, autoimmune diseases, inflammatory diseases and viral infection. To identify small molecule compounds that induce apoptosis, a homogeneous, luminescent Caspase-Glo 3/7 assay was used. Wild type HepG2 cells were used to screen Tox21 libraries for identifying caspase-3/7 activity inducers.
Assay Protocol Summary: HepG2 cells were dispensed at 2,000 per well in 5uL of culture medium into white solid bottom 1536-well plates (Corning Life Sciences, Corning, NY) using a Multidrop Combi (Thermo Scientific, Waltham, MA) dispenser. The assay plates were incubated at 37 C and 5% CO2 for 5hr, and then 23nL of compounds dissolved in DMSO and positive control were transferred using a Pintool station (Wako, San Diego, CA). The assay plates were incubated at 37C and 5% CO2 for 17hr. For caspase-3/7 activity read, 4uL of Caspase-Glo 3/7 reagent (Promega Corporation, Madison, WI) was added to each well of the assay plates using Flying Reagent Dispenser (FRD, Aurora Discovery, San Diego, CA) and incubated the assay plates at room temperature for 30min. The luminescence signal was quantified using a ViewLux plate reader (Perkin Elmer, Shelton, CT).
% is set by controls: 0 for no effect and ±100 for the full control effect.

Structure (SMILES)	caspase activation
CCC(=O)O[C@]1(C(=O)SCF)[C@H](C)C[C@H]2[C@@H]3C[C@H](F)C4=CC(=O)C=C[C@]4(C)[C@@]3(F)[C@@H](O)C[C@@]21C	0.192% [at 42.5 µM]
O=c1[nH]c(=O)n([C@H]2C[C@H](O)[C@@H](CO)O2)cc1C(F)(F)F	-1.74% [at 42.5 µM]
COC(C)CCO (stereo not given)	0.286%
C[C@@H]1CN(c2c(F)c(F)c3c(=O)c(C(=O)O)cn(C4CC4)c3c2F)C[C@H](C)N1	-1.23% [at 19 µM]
CC1(O)CSC(C)(O)CS1 (stereo not given)	-0.863%
CCCNC(C)C(=O)Nc1c(C)csc1C(=O)OC (stereo not given)	0.911% [at 42.5 µM]
CC1(C)O[C@@H]2C[C@H]3[C@@H]4CCC5=CC(=O)CC[C@]5(C)[C@@]4(F)[C@@H](O)C[C@]3(C)[C@]2(C(=O)CCl)O1	0.47% [at 42.5 µM]
CCCCCCCCCC#N	-0.39%
O=CCCc1ccccc1	0.125%
Cn1cnc2c(F)c(Nc3ccc(Br)cc3Cl)c(C(=O)NOCCO)cc21	13% [at 42.5 µM]
Cc1ccc([N+](=O)[O-])c(N)c1	-2.09%
CCOC(=O)CS	-1.19%
C=Cc1ccccc1	-0.641%
Cc1cn([C@@H]2O[C@H](CO)[C@@H](O)[C@@H]2F)c(=O)[nH]c1=O	-0.0162% [at 42.5 µM]
COc1ccc(Nc2ccc(OC)cc2)cc1	-7.14%
O=c1[nH]cnc2c1ncn2[C@@H]1O[C@H](CO)[C@@H](O)[C@H]1O	0.0287% [at 42.5 µM]
CCC(=O)c1ccc2c(c1)N(CCCN(C)C)c1ccccc1S2	3.93% [at 42.5 µM]
CN1CCC[C@@H]1Cc1c[nH]c2ccc(CCS(=O)(=O)c3ccccc3)cc12	-0.641% [at 42.5 µM]
CCOc1ccccc1N	0.784%
Cc1ccsc1C(=CCCN1CCC[C@@H](C(=O)O)C1)c1sccc1C	-0.689% [at 42.5 µM]

Structure (SMILES)	caspase activation
COC(=O)C(C)O (stereo not given)	0.0225%
CN1CCN(C2=Nc3cc(F)ccc3Cc3ccccc32)CC1	3.5% [at 42.5 µM]
CCCCCCCCOC(=O)CCCCCCCCC(=O)OCCCCCCCC	0.856%
Cc1cc2nc(N)sc2cc1C	-15.1%
CCOC(=O)C(Br)c1ccccc1 (stereo not given)	-1%
Cc1ccccc1C(=O)Nc1ccc(C(=O)N2CCCC(O)c3cc(Cl)ccc32)c(C)c1 (stereo not given)	1.35% [at 42.5 µM]
COc1ccc(S(=O)(=O)Nc2nnc(CC(C)C)s2)cc1	-0.256% [at 42.5 µM]
FC(F)(F)C(Cl)(Cl)Cl	0.898%
CCCCCCCCCCCCCCCCOP(=O)([O-])OCC[N+](C)(C)C	0.0558% [at 42.5 µM]
CC(C)c1ccccc1	0.171%
Nc1ccc(Oc2ccc(N)c(N)c2)cc1	-5%
O=C1Nc2ccc([N+](=O)[O-])cc2C1=O	-1.41%
CCN(CC)CCNC(=O)COc1ccc(Cl)cc1	-1.2% [at 42.5 µM]
CCCCC(CC)COC(=O)COc1cc(Cl)c(Cl)cc1Cl (stereo not given)	-0.0842%
CCC(=O)Nc1ccc(O)cc1	-0.405% [at 42.5 µM]
CC(C)(C)c1cccc(O)c1	0.89%
O=C(O)[C@@H](O)[C@H](O)[C@H](O)[C@@H](O)C(=O)O	0.512% [at 42.5 µM]
NC(=O)Cc1cccc(C(=O)c2ccccc2)c1N	-0.505% [at 42.5 µM]
CN(C)CC[C@@H](c1ccc(Cl)cc1)c1ccccn1	-0.828% [at 42.5 µM]
CN1C(=O)CC(c2ccccc2)C1=O (stereo not given)	-0.0659% [at 42.5 µM]
